# Of roughly 7,900 targets only a part is listed; those with a hit were picked by preference. About 0.6% of all pairs of compound and target were hits. A number with no mark means an inactive call.
# Tests used:
# Assay in all cases: log2 fold change, soluble protein after heating vs DMSO (PISA); higher = thermal stabilisation; K562 cells, 10 uM, 30 min; active = over 0.2 and 3.5 SD of the protein, either way, in both replicates (recomputed)
# [1] = compound: C#Cc1cccc(Nc2ncnc3cc(OCCOC)c(OCCOC)cc23)c1 [erlotinib]
# How it was run: (§1)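 Quantification of soluble protein used TMTpro 16plex LC-MS/MS, with channel sums equalised. Samples were the supernatant after 21,000xg for 90 min of pooled aliquots from K562 cells (2×10^6 cells/mL) treated with 10 μM compound for 30 min, heated for 3 min over 48°C-58°C, and extracted in PBS with 0.5% NP-40 at 4°C. Values, from duplicates, describe thermal stability against control samples on a log2 fold-change scale.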
# [2] = compound: C/C(=N\NC(=O)C1=CC(=CC=C1)S(=O)(=O)N2CCOCC2)/C3=C(C=CC(=C3)Cl)O
# How it was run: as §1
# [3] = compound: C1=CC(=C(C=C1Cl)C2=NC3=NC=CN=C3C(=N2)NC4=CC=NC=C4)F
# How it was run: as §1
# [4] = compound: C1=CC(=CC=C1C2=NC3=C(N2)C=C(C=C3)C(=O)N)OC4=CC=C(C=C4)Cl
# How it was run: as §1
# [5] = compound: C1=CC2=C(C=CC(=C2)/C=C\3/C(=O)NC(=NCC4=CC=CS4)S3)N=C1
# How it was run: as §1
# [6] = compound: C1=CC2=NC=CN=C2C=C1/C=C/3\C(=O)NC(=O)S3
# How it was run: as §1
# [7] = compound: C1=CC=C(C=C1)C2=NC(=C(N2)C3=CC=NC=C3)C4=CC(=C(C=C4)Cl)O
# How it was run: as §1
# [8] = compound: C1=CC=C2C(=C1)C3=NNC4=CC=CC(=C43)C2=O
# How it was run: as §1
# [9] = compound: C1CCN(C1)C(=O)NC2=CC=CC(=C2)NC3=NC=C(C(=N3)NCCC4=CN=CN4)Br
# How it was run: as §1
# [10] = compound: C1CN(CCC1(CC2=CC=C(C=C2)Cl)N)C3=NC=NC4=C3C=CN4
# How it was run: as §1
# [11] = compound: C1COCCN1CCN2C3=CC=CC=C3N=C2NC(=O)C4=CC(=CC=C4)[N+](=O)[O-] [IRAK-1-4 Inhibitor I]
# How it was run: as §1
# [12] = compound: C=CC(=O)N1CCC[C@@H](n2nc(-c3ccc(Oc4ccccc4)cc3)c3c(N)ncnc32)C1 [ibrutinib]
# How it was run: as §1
# [13] = compound: CC(=O)c1cnc2ccc(-c3cc(Cl)c(O)c(Cl)c3)nc2c1N[C@H]1CC[C@H](CN(C)C)CC1
# How it was run: as §1
# [14] = compound: CC(C)(C)Cn1c(N)nc2ccc(-c3[nH]c(C(C)(C)C)nc3-c3ccc(F)cc3)nc21 [ralimetinib]
# How it was run: as §1
# [15] = compound: CC(C)(O)CC(=O)NCCn1ccc2ncnc(Nc3ccc(Oc4cccc(C(F)(F)F)c4)c(Cl)c3)c21
# How it was run: as §1
# [16] = compound: CC(C)C1=C2N=C(C=C(N2N=C1)NCC3=CC=CC=C3)NCCCCCCN
# How it was run: as §1
# [17] = compound: CC(C)C[C@@H](C=O)NC(=O)[C@H](CC(C)C)NC(=O)[C@H](CC(C)C)NC(=O)OCc1ccccc1
# How it was run: as §1
# [18] = compound: CC(C)N(C[C@H]1O[C@@H](n2cnc3c(N)ncnc32)[C@H](O)[C@@H]1O)[C@H]1C[C@@H](CCc2nc3cc(C(C)(C)C)ccc3[nH]2)C1 [pinometostat]
# How it was run: as §1
# [19] = compound: CC1=C(C(CC(=O)N1)C2=CC=C(C=C2)C(F)(F)F)C(=O)NC3=C(C=C4C(=C3)C=NN4)F
# How it was run: as §1
# [20] = compound: CC1=C(C2=C(C=C1)C(=O)C3=CC=CC=C3N2CCCN)C
# How it was run: as §1
# Sequence of UniProt Q9UBQ6 (Q9UBQ6 whole entry, looked up): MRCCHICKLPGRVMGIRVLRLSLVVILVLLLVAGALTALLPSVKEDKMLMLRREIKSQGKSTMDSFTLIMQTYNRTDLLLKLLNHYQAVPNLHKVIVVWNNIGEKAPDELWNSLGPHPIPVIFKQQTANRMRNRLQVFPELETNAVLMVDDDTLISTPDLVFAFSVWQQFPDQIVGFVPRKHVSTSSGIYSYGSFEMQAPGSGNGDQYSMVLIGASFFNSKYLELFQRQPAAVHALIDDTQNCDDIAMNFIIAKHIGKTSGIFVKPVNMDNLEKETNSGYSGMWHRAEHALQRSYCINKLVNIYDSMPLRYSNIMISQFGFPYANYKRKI
# Sequence of UniProt Q6UX04 (Q6UX04 whole entry, looked up): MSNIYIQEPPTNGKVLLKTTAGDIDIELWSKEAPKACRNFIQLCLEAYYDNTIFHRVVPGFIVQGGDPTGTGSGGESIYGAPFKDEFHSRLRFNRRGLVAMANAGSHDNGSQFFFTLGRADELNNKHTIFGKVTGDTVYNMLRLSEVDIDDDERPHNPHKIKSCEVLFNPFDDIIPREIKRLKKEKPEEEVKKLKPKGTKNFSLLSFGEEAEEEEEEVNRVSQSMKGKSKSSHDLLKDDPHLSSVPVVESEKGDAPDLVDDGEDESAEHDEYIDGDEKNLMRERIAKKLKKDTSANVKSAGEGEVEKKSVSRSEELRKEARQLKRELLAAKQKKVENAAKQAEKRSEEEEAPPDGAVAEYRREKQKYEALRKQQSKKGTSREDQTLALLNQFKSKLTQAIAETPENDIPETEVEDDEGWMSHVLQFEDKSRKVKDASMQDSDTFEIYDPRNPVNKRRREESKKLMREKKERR
# Sequence of UniProt P06730 (P06730 whole entry, looked up): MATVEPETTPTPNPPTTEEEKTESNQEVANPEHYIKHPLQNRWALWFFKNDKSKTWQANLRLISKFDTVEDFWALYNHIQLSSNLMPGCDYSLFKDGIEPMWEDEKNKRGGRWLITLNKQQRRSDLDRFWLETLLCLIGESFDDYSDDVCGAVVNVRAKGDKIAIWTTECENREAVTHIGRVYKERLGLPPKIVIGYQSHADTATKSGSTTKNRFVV
# Sequence of UniProt Q14320 (Q14320 whole entry, looked up): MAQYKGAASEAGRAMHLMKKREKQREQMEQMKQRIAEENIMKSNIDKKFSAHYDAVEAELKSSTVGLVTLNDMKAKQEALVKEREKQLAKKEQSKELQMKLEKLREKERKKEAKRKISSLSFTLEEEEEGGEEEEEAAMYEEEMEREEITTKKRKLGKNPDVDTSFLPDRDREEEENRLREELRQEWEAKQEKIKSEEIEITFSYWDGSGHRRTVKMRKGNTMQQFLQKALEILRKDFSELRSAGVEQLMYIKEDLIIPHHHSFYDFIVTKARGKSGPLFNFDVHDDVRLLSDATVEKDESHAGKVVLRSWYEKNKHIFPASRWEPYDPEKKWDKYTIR
# Sequence of UniProt Q04637 (Q04637 whole entry, looked up): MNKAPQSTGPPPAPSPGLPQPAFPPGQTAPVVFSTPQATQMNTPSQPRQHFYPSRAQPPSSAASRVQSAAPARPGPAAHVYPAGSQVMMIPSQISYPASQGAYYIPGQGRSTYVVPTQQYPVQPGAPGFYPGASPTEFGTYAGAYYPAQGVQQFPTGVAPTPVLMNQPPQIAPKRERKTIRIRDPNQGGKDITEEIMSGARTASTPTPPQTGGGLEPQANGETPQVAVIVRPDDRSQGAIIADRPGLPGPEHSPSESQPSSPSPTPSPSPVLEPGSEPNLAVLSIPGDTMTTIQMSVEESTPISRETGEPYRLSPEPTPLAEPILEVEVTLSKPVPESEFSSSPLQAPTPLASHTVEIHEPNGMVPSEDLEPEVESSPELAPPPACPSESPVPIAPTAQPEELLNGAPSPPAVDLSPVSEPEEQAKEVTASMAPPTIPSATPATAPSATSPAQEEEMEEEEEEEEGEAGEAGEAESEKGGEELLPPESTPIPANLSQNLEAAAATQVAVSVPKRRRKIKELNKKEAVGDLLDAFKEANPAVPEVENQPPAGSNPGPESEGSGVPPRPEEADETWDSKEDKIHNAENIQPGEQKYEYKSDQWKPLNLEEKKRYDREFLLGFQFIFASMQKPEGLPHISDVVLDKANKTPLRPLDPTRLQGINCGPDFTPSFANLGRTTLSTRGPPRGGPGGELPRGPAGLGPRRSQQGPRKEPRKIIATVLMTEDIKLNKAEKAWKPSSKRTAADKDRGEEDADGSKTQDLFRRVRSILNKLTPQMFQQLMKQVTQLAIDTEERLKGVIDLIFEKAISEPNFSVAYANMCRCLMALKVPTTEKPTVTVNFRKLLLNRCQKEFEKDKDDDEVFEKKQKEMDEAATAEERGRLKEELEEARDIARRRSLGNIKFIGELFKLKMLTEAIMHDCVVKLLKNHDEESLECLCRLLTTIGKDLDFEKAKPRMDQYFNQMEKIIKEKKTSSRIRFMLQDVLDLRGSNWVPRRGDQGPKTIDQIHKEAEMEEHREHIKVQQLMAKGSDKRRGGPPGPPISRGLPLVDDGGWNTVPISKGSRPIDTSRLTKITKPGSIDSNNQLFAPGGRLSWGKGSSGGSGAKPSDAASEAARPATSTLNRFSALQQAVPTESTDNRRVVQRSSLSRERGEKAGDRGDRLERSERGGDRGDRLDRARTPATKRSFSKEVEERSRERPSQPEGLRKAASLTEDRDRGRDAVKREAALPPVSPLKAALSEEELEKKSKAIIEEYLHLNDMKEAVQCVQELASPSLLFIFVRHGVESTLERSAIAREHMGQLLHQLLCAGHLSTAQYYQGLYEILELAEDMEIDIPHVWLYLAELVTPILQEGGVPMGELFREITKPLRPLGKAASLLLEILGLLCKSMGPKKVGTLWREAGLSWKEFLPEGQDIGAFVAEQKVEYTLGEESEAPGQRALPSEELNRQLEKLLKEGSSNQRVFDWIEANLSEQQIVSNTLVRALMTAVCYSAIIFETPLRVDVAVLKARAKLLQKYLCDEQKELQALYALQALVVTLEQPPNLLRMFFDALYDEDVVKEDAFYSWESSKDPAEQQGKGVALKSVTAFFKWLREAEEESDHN
# Sequence of UniProt Q96EV8 (Q96EV8 whole entry, looked up): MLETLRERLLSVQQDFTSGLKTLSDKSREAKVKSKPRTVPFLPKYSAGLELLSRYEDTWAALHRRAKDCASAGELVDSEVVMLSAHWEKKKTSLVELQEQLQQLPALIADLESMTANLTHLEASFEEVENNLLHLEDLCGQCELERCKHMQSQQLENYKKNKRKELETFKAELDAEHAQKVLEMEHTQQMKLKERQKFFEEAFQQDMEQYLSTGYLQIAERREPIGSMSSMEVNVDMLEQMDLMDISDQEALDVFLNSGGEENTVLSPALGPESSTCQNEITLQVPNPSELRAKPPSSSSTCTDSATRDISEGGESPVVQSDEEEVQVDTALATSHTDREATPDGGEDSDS
# Sequence of UniProt Q5NDL2 (Q5NDL2 whole entry, looked up): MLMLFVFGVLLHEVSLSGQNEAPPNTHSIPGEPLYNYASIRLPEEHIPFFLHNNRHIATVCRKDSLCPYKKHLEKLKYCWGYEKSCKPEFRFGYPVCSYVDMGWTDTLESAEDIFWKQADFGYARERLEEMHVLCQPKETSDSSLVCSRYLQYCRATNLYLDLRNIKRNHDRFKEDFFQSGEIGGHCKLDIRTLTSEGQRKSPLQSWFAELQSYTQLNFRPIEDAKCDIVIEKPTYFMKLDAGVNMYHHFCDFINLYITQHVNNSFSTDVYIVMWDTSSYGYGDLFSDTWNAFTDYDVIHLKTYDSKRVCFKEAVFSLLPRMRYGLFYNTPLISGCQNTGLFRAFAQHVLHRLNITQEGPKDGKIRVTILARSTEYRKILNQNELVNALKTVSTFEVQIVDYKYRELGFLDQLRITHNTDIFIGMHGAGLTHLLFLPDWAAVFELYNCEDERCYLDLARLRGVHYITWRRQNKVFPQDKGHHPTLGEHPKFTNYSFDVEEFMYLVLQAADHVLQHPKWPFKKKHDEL
# Sequence of UniProt Q9H467 (Q9H467 whole entry, looked up): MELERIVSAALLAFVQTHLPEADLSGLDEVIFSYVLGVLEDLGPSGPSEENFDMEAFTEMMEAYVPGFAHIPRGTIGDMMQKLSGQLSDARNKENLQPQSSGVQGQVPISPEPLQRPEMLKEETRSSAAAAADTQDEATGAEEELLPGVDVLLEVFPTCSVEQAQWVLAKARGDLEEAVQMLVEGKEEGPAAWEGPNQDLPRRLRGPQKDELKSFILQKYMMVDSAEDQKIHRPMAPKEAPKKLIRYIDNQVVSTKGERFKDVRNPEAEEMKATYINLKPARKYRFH
# Sequence of UniProt P17844 (P17844 whole entry, looked up): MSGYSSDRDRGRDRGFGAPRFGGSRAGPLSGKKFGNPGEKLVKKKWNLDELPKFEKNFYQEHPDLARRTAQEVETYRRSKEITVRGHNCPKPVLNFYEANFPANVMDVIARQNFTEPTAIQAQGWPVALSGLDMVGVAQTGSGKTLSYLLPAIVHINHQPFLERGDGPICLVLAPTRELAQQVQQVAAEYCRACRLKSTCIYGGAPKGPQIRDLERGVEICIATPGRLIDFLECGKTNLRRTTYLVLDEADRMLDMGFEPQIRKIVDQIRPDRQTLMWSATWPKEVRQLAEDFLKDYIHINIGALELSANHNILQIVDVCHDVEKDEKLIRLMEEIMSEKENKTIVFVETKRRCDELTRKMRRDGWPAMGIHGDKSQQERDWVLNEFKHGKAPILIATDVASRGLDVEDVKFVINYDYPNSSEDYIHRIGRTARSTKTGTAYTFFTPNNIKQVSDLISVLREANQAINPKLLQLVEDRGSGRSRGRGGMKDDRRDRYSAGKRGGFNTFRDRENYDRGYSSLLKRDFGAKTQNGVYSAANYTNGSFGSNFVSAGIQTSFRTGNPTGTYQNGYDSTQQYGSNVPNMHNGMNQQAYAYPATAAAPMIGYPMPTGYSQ
# Sequence of UniProt P50402 (P50402 whole entry, looked up): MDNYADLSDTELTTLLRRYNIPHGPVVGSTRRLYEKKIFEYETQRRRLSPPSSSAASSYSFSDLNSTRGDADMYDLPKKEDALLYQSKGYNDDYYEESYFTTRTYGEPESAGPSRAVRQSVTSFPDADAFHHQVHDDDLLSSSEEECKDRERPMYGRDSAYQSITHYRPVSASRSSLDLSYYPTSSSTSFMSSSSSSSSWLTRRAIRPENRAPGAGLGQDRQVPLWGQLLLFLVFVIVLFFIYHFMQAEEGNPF
Target,log2 fold change [1],log2 fold change [2],log2 fold change [3],log2 fold change [4],log2 fold change [5],log2 fold change [6],log2 fold change [7],log2 fold change [8],log2 fold change [9],log2 fold change [10],log2 fold change [11],log2 fold change [12],log2 fold change [13],log2 fold change [14],log2 fold change [15],log2 fold change [16],log2 fold change [17],log2 fold change [18],log2 fold change [19],log2 fold change [20]
CYFIP1 (UniProt Q7L576),-0.016,0.066,0.07,0.018,0.002,0.026,0.003,-0.016,0.005,0.059,-0.001,-0.019,-0.07,-0.013,-0.056,-0.042,-0.013,0.001,0.009,0.026
DDX5 (UniProt P17844),0.13,0.101,0.072,0,-0.003,-0.046,0.059,-0.032,-0.061,-0.127,-0.114,0.002,-0.358 (active),-0.024,-0.189,-0.12,0.069,0.017,-0.067,0.072
EXOC1 (UniProt Q9NV70),0.057,0.163,-0.104,-0.05,0.17,0.013,0.051,0.054,-0.044,-0.073,-0.085,-0.015,-0.033,0.112,-0.151,-0.419 (active),0.018,0.214,0.052,0.071
DTNBP1 (UniProt Q96EV8),0.016,0.028,0.038,0.03,0.028,-0.038,-0.043,-0.043,-0.009,0.002,0.069,-0.025,0.038,-0.136,-0.058,-0.009,-0.029,-0.044,-0.01,0.092
DNAAF2 (UniProt Q9NVR5),0.046,0.021,0.108,-0.003,0.01,0.016,-0.018,-0.025,0.021,-0.025,-0.02,-0.023,0.014,0.022,0.013,-0.025,-0.054,-0.023,0,-0.013
DFFB (UniProt O76075),-0.015,0.103,0.022,0.035,0.101,0.016,0.037,-0.005,-0.305 (active),-0.039,-0.002,-0.047,0.011,0.005,-0.148,0.066,0.045,0.008,-0.052,0.009
EMD (UniProt P50402),0.025,0.002,-0.078,0.056,0.008,0.033,-0.011,-0.072,0.031,0.074,0.039,0.009,-0.021,-0.004,0.028,-0.114,0.034,0.013,0.021,-0.042
EDEM2 (UniProt Q9BV94),-0.025,0.023,-0.009,0.09,0.132,-0.318,0.012,0.081,-0.018,0.05,0.181,-0.014,-0.062,-0.138,-0.009,-0.071,0.065,-0.001,0.009,0.022
CTSH (UniProt P09668),0.015,-0.054,0.052,0,-0.062,0.048,0.022,-0.011,0.047,0.057,0.009,0.034,0.005,0.104,0.005,-0.142,-0.016,-0.06,0.009,-0.043
CWC27 (UniProt Q6UX04),0.084,-0.023,0.055,-0.049,0.021,0.02,0.041,-0.102,-0.086,-0.053,-0.045,-0.111,-0.133,0.048,-0.08,0.018,-0.007,-0.023,-0.045,0.199
EXTL2 (UniProt Q9UBQ6),0.051,0.018,-0.129,0.04,0.016,0.037,-0.031,0.062,-0.092,-0.119,-0.018,0.019,-0.073,-0.061,0.062,0.01,0.041,0,0.021,0.12
DHX16 (UniProt O60231),0.01,0.05,0.224,0.027,0.007,-0.01,0.014,0.013,-0.044,0.024,-0.006,0,-0.257 (active),-0.001,-0.025,-0.002,0.009,0.004,-0.045,0.159
EVC2 (UniProt Q86UK5),-0.01,-0.044,-0.013,-0.035,-0.069,-0.019,-0.002,0.061,-0.042,-0.117,0.052,0.032,-0.061,-0.15,0.038,0.064,0.038,-0.011,0.091,-0.014
EBNA1BP2 (UniProt Q99848),-0.041,-0.149,-0.466,0.034,0.042,0.052,-0.047,-0.134,0.048,-0.414,-0.143,-0.013,0.013,0.27,0.124,0.213,-0.026,0.439,0.006,-1.4 (active)
EOGT (UniProt Q5NDL2),-0.058,-0.018,-0.032,0.002,-0.026,-0.016,-0.032,0.032,0.004,0.04,-0.002,0.005,0.006,-0.036,0.016,-0.024,0.026,0.075,0.002,0.003
EIF4E isoform 2 (UniProt P06730),0.084,-0.035,0.056,-0.073,0.01,0.168,0.074,0.152,0.181,0.146,0.066,0.089,0.308,-0.071,-0.016,0.114,0.012,-0.057,-0.024,0.027
FAM50A (UniProt Q14320),0.015,0.051,0.054,-0.017,-0.009,0.062,-0.019,-0.001,-0.026,-0.065,-0.014,-0.011,-0.01,-0.029,-0.027,0,0.043,-0.016,-0.026,0.053
ESS2 (UniProt Q96DF8),-0.057,-0.05,-0.013,0.046,-0.083,0.04,-0.055,-0.071,-0.008,0.096,0.032,0.025,0.031,-0.009,0.013,0.002,0.136,0.056,0.099,-0.021
CUEDC2 (UniProt Q9H467),0.016,-0.023,0.047,0.023,-0.021,0.117,-0.074,0.008,-0.071,-0.006,0.035,-0.011,0.003,-0.026,-0.056,-0.003,0.198,-0.001,-0.015,-0.159
DHRS7B (UniProt Q6IAN0),-0.039,0.07,0.011,0.009,0.027,0.012,0.144,0.034,-0.037,0.058,0.027,-0.017,-0.063,0.23,0.055,0.115,-0.113,-0.055,-0.049,-0.003
EIF4G1 isoform 8 (UniProt Q04637),-0.092,0.128,-0.065,0.011,-0.036,-0.089,-0.099,-0.246,-0.197,-0.28,-0.124,-0.148,-0.3,0.057,-0.053,-0.387,0.046,0.149,0.096,0.018
ELOC (UniProt Q15369),-0.055,0.124,0.066,0.017,0.117,0.048,0.075,0.009,-0.016,-0.024,0.017,-0.011,-0.018,-0.027,-0.07,-0.032,-0.042,0.008,0.002,0.165
FAM122A (UniProt Q96E09),0.095,0.073,0.053,-0.025,-0.068,0.051,-0.019,0.03,0.031,-0.075,0.002,0.016,-0.015,-0.053,0.105,0.066,0.016,-0.008,0.007,-0.117
CWF19L2 (UniProt Q2TBE0),0.004,0.056,,0.038,0.03,,-0.132,-0.014,0.017,-0.04,0.029,,-0.075,0.014,,0.184,0.02,0.098,,0.106
EIF4G1 (UniProt Q04637),,0.171,,,0.018,,,-0.356,-0.301,-0.425,,,-0.334,,,,,,,0.067
CYB561A3 isoform 2 (UniProt Q8NBI2),-0.021,-0.016,,0.02,-0.005,0.114,0.043,-0.034,-0.01,0.069,0.024,0.014,0.033,-0.026,,-0.164,-0.019,-0.054,-0.069,-0.027

# From the supplement of paper PMC10849652
